The sample as a whole holds a higher share of hits than the screen did.
Pf Dd2 growth: inhibitors of Plasmodium falciparum Dd2 growth | P. falciparum Dd2 growth, SYBR Green, 72 h | 4.3% of 120,000 active | Potency, µM (series often up to 28.9 µM), for inactives: top-dose activity, negative = inhibition, actives largely listed as inhibitors; active = well fitted inhibition curve with a large enough effect;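 note: plate controls were DMSO vehicle for no effect and reference drug for full effect; nearly all actives have a fitted effect of over 65% in size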
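Infected erythrocytes (Dd2, 0.3% parasitemia, 2.5% hematocrit final) are added to compound in RPMI-1640/Albumax II medium, grown 72 h at 37C in low oxygen, then lysed with saponin/Triton-X containing SYBR Green and read by fluorescence.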
Active calls of the source: *; i = inactive; [ ] = dose if it differs, or a comment. Potency is the fitted concentration of half-maximal effect.

SMILES	Pf Dd2 growth
O=C(C[C@@H]1C[C@H]2O[C@H](CNCc3ccccc3Cl)[C@@H](O)[C@H]2O1)N1CCOCC1	1.0%[44.1 µM]
Cc1ccccc1[C@H]1C[C@@H](O)[C@@H](O)[C@@H]1NC(=O)c1ccc(C(F)(F)F)cc1	i
CCc1nnc2ccc(NC(C)C)nn12	2.0%
O=C(COc1ccccc1)N1CCC2(CC1)CC(N(Cc1ccccc1)C1CC1)CCO2 (configuration not stated)	3.16µM*
O=C1NCC2(CCN([S+](=O)([O-])c3cccs3)CC2)Oc2ccccc21	-17.5%
Cn1nc(C2CCN(C(=O)c3ccncc3)CC2)c2c1CCOC2	19.3%[5.79 µM]
COc1ccc(CN2CCCC3(C2)C(=NC2CCCCC2)NC(=O)N3c2cccc(OC)c2)cc1 (configuration not stated)	8.91µM*
O=c1cc(CNCc2nc(-c3ncccn3)no2)[nH]c2ccc(F)cc12	-26.5%
Cc1noc([C@@H]2CC(F)(F)CN2)n1	29.0%
CC(=O)N1CCc2c(sc3c2c(=O)n(CCc2ccccc2)c(=O)n3Cc2ccccc2C)C1	7.94µM*
COc1ccc(-c2nc3c(c(SC)n2)Cc2c(CO)cnc(C)c2O3)cc1	-8.7%
CCCN(CCO)C(=O)CC1C(=O)NCCN1C1Cc2ccccc2C1 (configuration not stated)	-14.5%
CCc1ccc(C(=O)NC2CCN(c3cc(-c4ccccc4)[nH]n3)CC2)cc1	i
Cc1ccc(Cn2c(C3CCN(C(=O)c4ccccc4Cl)CC3)n[nH]c2=O)cc1	-18.9%
CCN1c2cc(C(=O)NCc3ccc(C)cc3)ccc2C(=O)N2CCCCCC21 (configuration not stated)	-9.0%
COc1ccc(NC(=O)Cn2c(=O)n(-c3ccccc3)c(=O)c3c4c(sc32)CCCC4)c(OC)c1	26.1%
CCC1CN(C(=O)N2CCC(C(=O)NCCc3ccc(OC)cc3OC)CC2)c2cc(C)ccc2O1 (configuration not stated)	5.62µM*
Cc1ccc(C(=O)N2CCc3cn(C)c4cccc(c34)C2)cc1	-23.1%
Cc1ccc(C(=O)N2CCn3c(nn(-c4cccc(Cl)c4)c3=O)C2)cc1	2.7%
COCCCNC(=O)c1c(C)noc1-c1cc(OC)c(OC)c(OC)c1	22.3%
O=C(Nc1ccc(-c2nnc3n2CCCC3)cc1)c1ccc(Cl)cc1	5.01µM*
CCCN1CCC2(Cc3ccccc3CN(C(=O)C(C)C)C2)C1 (configuration not stated)	8.91µM*
O=c1[nH]ccn1C1CCN(Cc2ccccc2)CC1	16.4%[44.1 µM]
COc1c(C)cccc1C(=O)N1CCC2(CC1)CNC(C(=O)O)C2 (configuration not stated)	-16.4%
O=C(c1cccc2[nH]ccc12)N1CC(Oc2cccc(-c3nc(-c4ccccc4)no3)c2)C1	i[5.79 µM]
SMILES	Pf Dd2 growth
Cc1ccc(Nc2c(-c3cccnc3)nc3ccc(Br)cn23)cc1	i
Nc1nc(-c2cccc(CN3CCOCC3)c2)cc(N2CCCC2)n1	-23.4%
O=C(NC1CCCCC1)N1CCCCCC1c1nc(-c2ccncc2)no1 (configuration not stated)	-47.0%
CCCCOc1ccc(C2c3c(-c4ccccc4O)n[nH]c3C(=O)N2Cc2ccncc2)cc1OC (configuration not stated)	7.08µM*
CCOc1ccc(NC(=O)c2c(NCc3cccnc3)sc3c2CCCC3)cc1	12.6µM*
CCOC(=O)c1c(NC(=O)COc2cccc(C)c2C)sc2c1CCCCC2	69.2%
COc1ccc(CNC(=O)CSc2ncc3c(n2)-c2ccc(Cl)cc2N(Cc2ccccc2)S3(=O)=O)cc1	-13.5%
O=C(c1ccc(Cn2ccnc2)o1)N1CCCn2nc(CO)cc2C1	-13.7%
O=C1c2c(nc(COc3cccc(F)c3)n2Cc2ccccc2)NCCN1CC1CC1	-3.3%[44.1 µM]
COc1ccc(C(=O)N[C@@H]2CCC[C@@H]2C(=O)N2CCCC2)cc1	-19.6%
COc1ccc(CN2CCc3nc(C(=O)Nc4ccc(Cl)cc4)oc3CC2)cn1	2.51µM*
CC(=O)NC1(C)CCN(Cc2ccc(-c3cccc4ncccc34)cc2)C1 (configuration not stated)	i
COCC1CN(C(=O)Cc2ccc(OC)cc2)CC12CCNCC2 (configuration not stated)	i
O=C(O)C[C@@H]1CCN(C(=O)C2CCCC2)C[C@@H]1CCN1CCC(n2c(=O)[nH]c3ccccc32)CC1	-16.3%
COc1cccc(NC(=O)CCC2CCN(C(=O)c3cc4ccccc4cn3)CC2)c1	-28.5%
CC(=O)N1CC2(CCN(CCS(C)(=O)=O)CC2)CC1C(=O)O (configuration not stated)	4.5%
COc1ccc(-c2cc(N3CCN(C(=O)c4ccc(C)cc4)CC3)n[nH]2)cc1	-11.3%
CC(=O)Nc1ccc(Nc2ncnc3c2c(-c2ccccc2)cn3-c2ccccc2)cc1	i
O=C(c1ccccc1)N1CC2(CCCCN2Cc2cccnc2)Cc2ccccc21 (configuration not stated)	10µM*
O=C(CC1CCCC1)N1CCC2(CC1)CC(N(Cc1ccc(F)cc1)C1CC1)CCO2 (configuration not stated)	7.94µM*
COc1ccc(CN2Cc3[nH]cnc3C[C@H]2C(=O)N(C)Cc2ccccc2)c2ccccc12	5.62µM*
Cc1cccc(CC(=O)N2CCCC(CN3CCCC3)CC2)c1 (configuration not stated)	-27.0%
CCN1C(=O)C2(CCN(S(=O)(=O)c3ccc(C(F)(F)F)cc3)CC2)c2ccccc21	i
CCCCn1c(SCC(=O)Nc2cccc(OC)c2)nc2c(sc3ccccc32)c1=O	i
COc1cccc(-c2[nH]cnc2-c2ccccc2)c1OCCCn1ccnc1	3.16µM*
SMILES	Pf Dd2 growth
O=C1NC2(CCN(CC3CCCCC3)C2)Oc2ccccc21 (configuration not stated)	i
O=C(Cc1ccsc1)NC1CCc2nnc(C3CC3)n2CC1 (configuration not stated)	2.6%
CC1CCN(S(=O)(=O)C2CCS(=O)(=O)C2)CC1 (configuration not stated)	-6.6%
CCOCCOC1CCN(C(=O)Nc2ccccc2F)CC1	i
O=C(O)[C@@H]1CN(Cc2ccccc2)C[C@@H]1C(=O)N1CCN(c2ccccn2)CC1	-8.4%
Cc1noc(C)c1S(=O)(=O)N1C[C@@H](Oc2cccnc2)C[C@H]1C(=O)N1CCOCC1	24.7%
CC(C)N1CC2CCC(C1)N2Cc1cccc(-c2ccsc2)c1	11.2µM*
Cc1ccc(Cl)c(C(=O)N2CCC3(CC2)[C@H](O)C[C@@H]3OCCO)c1	-4.0%
Cc1ccc(CN2C(=O)COC[C@H]2C(=O)NCc2cccc(F)c2)cc1	i
O=C(CSC1=Nc2ccccc2C2=NC(CCC(=O)NC3CCCCC3)C(=O)N12)Nc1cccc(C(F)(F)F)c1 (configuration not stated)	10µM*
O=C(NC1CCc2nnc(C3CC3)n2CC1)c1ccc(Cn2cncn2)o1 (configuration not stated)	i
CC(=O)N1CCN(C2CCOC3(CCN(S(=O)(=O)c4ccccc4)CC3)C2)CC1 (configuration not stated)	i
C[S+](=O)([O-])N1CCCN(c2nc3ncccc3o2)CC1	-6.7%[44.1 µM]
CCCNC(=O)CN1C(=O)NC(c2ccccc2OC)C2=C1COC2=O (configuration not stated)	-6.2%

Screens as filed in PubChem.
